Screening data: PubChem, Fisher Drug Discovery Resource Center
NPYLR7 agonist – activates Aedes aegypti NPYLR7 receptor. HEK293T NPYLR7/Galpha15, GCaMP6s calcium fluorescence. activation, % at 10 µM. 0.15% of 270,000 active; in the data active = activation above about 40%
hcGAS inh – human cGAS inhibition | recombinant h-cGAS, ATP depletion, Kinase-Glo luminescence | 0.081% of 290,000 active | inhibition, % at 12.5 µM
mcGAS lum – blocks mouse cGAS activity; AID 1259399; Q8C6L5; 0.15% of 160,000 active; recombinant cGAS, Kinase-Glo ATP depletion luminescence; inhibition, % at 12.5 µM
Target sequence (Q8C6L5 whole entry, looked up): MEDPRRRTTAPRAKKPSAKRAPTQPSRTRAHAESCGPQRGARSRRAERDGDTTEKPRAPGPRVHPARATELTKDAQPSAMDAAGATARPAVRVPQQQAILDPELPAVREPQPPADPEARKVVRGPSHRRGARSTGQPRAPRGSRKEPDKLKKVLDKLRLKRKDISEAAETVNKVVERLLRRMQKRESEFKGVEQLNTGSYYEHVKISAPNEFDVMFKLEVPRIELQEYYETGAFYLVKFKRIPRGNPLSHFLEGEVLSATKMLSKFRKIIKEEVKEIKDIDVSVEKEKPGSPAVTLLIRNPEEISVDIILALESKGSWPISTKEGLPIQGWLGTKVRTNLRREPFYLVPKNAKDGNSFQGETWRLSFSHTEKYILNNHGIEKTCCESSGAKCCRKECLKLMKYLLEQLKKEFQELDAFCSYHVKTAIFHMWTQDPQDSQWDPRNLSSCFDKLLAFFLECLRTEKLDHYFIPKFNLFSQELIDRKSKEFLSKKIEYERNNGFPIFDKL
Numbers stand for hits; 0 = inactive; - = no result given; + = active, no number. Shown are actives, neighbours in structure and some others; about 0.28% of the full set was active somewhere. Cut-off read from the data, not from the text of the source, unless noted: active = inhibition above about 40%; inactive = the rest.

SMILES | NPYLR7 agonist | hcGAS inh | mcGAS lum
COc1cccc(N2C(=O)NC(=O)/C(=C/c3cn(C(C)=O)c4ccccc34)C2=O)c1 | 0 | 0 | 0
Cc1cccc(-c2cc(N)n(-c3ccc(C(=O)Nc4ccc(C(C)(C)C)cc4)cc3)n2)c1 | 0 | 0 | 0
O=C1NC(=S)S/C1=C/C=C/c1ccccc1 | 0 | 0 | 0
C=C1c2ccccc2NC(=O)N1CC1CCCN1CC (centres undefined) | 0 | 0 | -
Cc1cc(NC(=O)c2ccc3c(c2)OCO3)n(-c2ncnc3c2cnn3-c2ccccc2)n1 | 0 | 0 | 0
COc1cc2c(cc1OC)C(CNC(=S)Nc1cccc(C)c1)N(C(=O)NC(C)C)CC2 (centres undefined) | 0 | 0 | 0
CC1C(=O)N(c2cccc(F)c2)CCN1C(=O)C1CC1 (centres undefined) | 44 | 0 | 0
CCCc1nc(N2CCN(C(=O)Cc3ccc(OC)cc3)CC2)c2cnn(-c3ccccc3)c2n1 | 0 | 0 | 0
O=C(O)C(Cc1ccccc1)N1C(=O)/C(=C/c2ccc(Cl)cc2)SC1=S (centres undefined) | 0 | 0 | 0
C=CCOc1ccc(C=C2COc3ccccc3C2=O)cc1OC | 0 | 0 | 46
COc1ccc(Cl)cc1Nc1nnc(-c2cc3c(ccc4ccccc43)oc2=O)s1 | 59 | 0 | 0
CCCc1c(C)nn(-c2ccc(C(=O)Nc3cccc(OC)c3)cc2)c1C | 0 | 0 | 0
O=C1NC(=S)S/C1=C\C(Br)=C\c1ccccc1 | 0 | 0 | 51.5
COc1ccccc1N=c1oc2ccc3ccccc3c2cc1-c1nc2ccccc2[nH]1 | 0 | 0 | -
O=C1NCC2(CCCN(c3ncnc4[nH]ccc34)CC2)O1 (centres undefined) | 0 | 0 | -
O=C(COC(=O)C1C2CC3C(OC(=O)C31)C2Br)c1cccs1 (centres undefined) | - | 0 | -
N#CC(C#N)=C1C=C2C=C(N3CCCC3)CCC2CC1 (centres undefined) | 90 | 0 | 0
COc1ccc(/C=C/C(=O)c2cc(O)ccc2O)cc1 | 0 | 0 | 52.7
CCOc1cc(/C=C2\C(=N)N3N=CSC3=NC2=O)cc(Br)c1OC(=O)c1ccccc1 | 73.6 | 0 | -
COc1ccccc1NC(=O)Nc1ccc(N2CCC(Cc3ccccc3)CC2)c(C(=O)NCc2ccc(F)cc2)c1 | 0 | 0 | 0
CC1=NN(c2ccc(Cl)c(C(=O)O)c2)C(=O)/C1=C\c1ccc(Br)c([N+](=O)[O-])c1 | 0 | 0 | 50
O=C(NCCN1CCCCC1)c1ccc(CSc2nc(Cl)cc(N3CCCC3)n2)cc1 | 0 | 0 | 0
O=c1oc2c(Br)c(O)c(Br)cc2s1 | 0 | 41 | 76
COc1cccc(C2CN(C(=O)CC(C)(C)C)CC2C(=O)NCc2ccccn2)c1OC (centres undefined) | 0 | + | -
CN(C)c1ccc(C=C2SC(N3CCCCC3)=NC2=O)cc1 | 0 | 0 | -
SMILES | NPYLR7 agonist | hcGAS inh | mcGAS lum
Cc1ccc(C(=O)Nc2ccc3c(c2)C(=O)c2ccccc2C3=O)cc1 | 0 | 0 | -
Cc1ccc2nc(Cn3cnc4c(Cl)cc(Cl)cc4c3=O)cc(=O)n2c1 | 61 | 0 | -
CCCc1[nH]n(-c2ccc(Cl)cc2)c(=O)c1/C=C1\NC(=O)N(Cc2ccc(C)cc2)C1=O | 45 | 0 | 0
Brc1ccsc1/C=C/c1cccs1 | 0 | 0 | -
COc1ccc(Nc2nnc(-c3cc4cc(Cl)ccc4oc3=O)s2)c(OC)c1 | 0 | 0 | 0
COc1ccc2cccc(NC(=O)CN3C(=O)CCC3=O)c2n1 | 0 | 0 | -
Cc1ccc(C)c(-n2c(C)nnc2SCC(=O)NC23CC4CC(CC(C4)C2)C3)c1 | 0 | 0 | -
COc1ccccc1-c1nnc2ccc(OCCNS(=O)(=O)c3cccnc3)nn12 | 0 | 0 | 0
Cc1ccc(/C=C2\SC(=S)N(C(C(=O)O)C(C)C)C2=O)cc1 (centres undefined) | 0 | 0 | 0
O=c1cc(Cc2ccccc2)nc2c(-c3ccccc3)c(C(F)(F)F)[nH]n12 | 0 | 68.1 | -
CCN(CC)CCNc1nc2c(F)cccc2s1 | 0 | 0 | -
COc1cc(Br)c(OC)c(C(=O)O)c1 | 0 | 0 | -
O=C1CSC(c2cccc(C(F)(F)F)c2)N1CCO (centres undefined) | 0 | 0 | 0
NC(=S)N/N=c1\oc2ccccc2cc1-c1nc2ccccc2[nH]1 | 0 | 0 | -
O=C1CCCCCN1CO | 0 | 83 | 0
CC(C)C(=O)Nc1sc2c(c1-c1nc3ccccc3s1)CCN(C)C2 | 48.9 | 0 | 0
CC(C)C(=O)Nc1ccc(SCC(=O)NC2CCCC2)nn1 | 0 | 0 | -
Cc1cc(C)c(-c2csc(NC(=O)c3ccc4c(c3)C(=O)N(C)C4=O)n2)c(C)c1 | 0 | 0 | 0
COc1ccc(CN(C)C(C)c2nc3sc4c(c3c(=O)[nH]2)CCC(C)C4)cc1F (centres undefined) | 0 | 0 | -
